Data on 39 molecules can be found in ChEMBL document CHEMBL3988442, “University of Dundee, Small-Polar-MMV Screening Library” (2021).

Assay [1] deals with T1, Aspartate--tRNA(Asp/Asn) ligase (Mycobacterium tuberculosis (strain ATCC 25618 / H37Rv)) (UniProt P9WFW3).
T1 sequence (whole entry): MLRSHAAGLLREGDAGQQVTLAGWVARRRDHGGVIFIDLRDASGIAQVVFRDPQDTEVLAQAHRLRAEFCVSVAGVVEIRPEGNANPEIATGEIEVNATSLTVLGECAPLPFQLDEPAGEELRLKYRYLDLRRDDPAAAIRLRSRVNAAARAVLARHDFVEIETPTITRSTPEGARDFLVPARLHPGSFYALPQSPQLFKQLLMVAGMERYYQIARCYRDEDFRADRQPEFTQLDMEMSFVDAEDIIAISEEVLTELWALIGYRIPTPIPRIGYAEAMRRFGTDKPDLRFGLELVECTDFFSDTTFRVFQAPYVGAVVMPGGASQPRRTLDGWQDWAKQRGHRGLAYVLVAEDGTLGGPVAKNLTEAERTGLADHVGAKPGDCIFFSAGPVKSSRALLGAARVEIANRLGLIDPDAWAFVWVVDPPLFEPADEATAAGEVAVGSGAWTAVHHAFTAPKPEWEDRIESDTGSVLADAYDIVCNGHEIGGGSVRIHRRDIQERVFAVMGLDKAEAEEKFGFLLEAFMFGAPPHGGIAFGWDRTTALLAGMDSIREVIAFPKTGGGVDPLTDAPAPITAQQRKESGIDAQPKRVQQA
Nature of the assay: Assay for Asp RNA synthetase-1 from Mycobacterium tuberculosis. It is filed as functional. Set-up: scale not given: direction of the effect not stated beside the values. Particulars: 30 µM.

The target in assay [2] is Shiga toxin 2 (Escherichia coli O157:H7) (UniProt P09385+P09386). Put plainly: E. coli 0.157:H7 Shiga Toxin SOP - stx2 screening assay. It is filed as functional. Set-up: scale not given: direction of the effect not stated beside the values. Particulars: 30 µM.

With `Cc1cncc(C(=O)N2CCCC(C(=O)CCc3ccccc3)C2)c1` (stereo not drawn), the Percent Effect in assay [1] is 13.2%; in assay [2], -26.1%.
The like results for `CC(NC(=O)CCn1cncn1)c1nnc2n1CCCCC2` (stereo not drawn) were, in that order, -0.486% and -13.7%.
The like results for `Cc1noc(C(C)C)c1C(=O)NCc1cccc(N(C)C)c1` were, in that order, -3.25% and 13.2%.
The corresponding values for `NC(=O)c1cc(NC(=O)NCCc2cc(F)cc(F)c2)ccc1F` are 4.79% and -82%.
For the molecule `CCCOCC(=O)NS(=O)(=O)c1ccc2c(c1)OCCCO2`, the values for the Percent Effect in assay [1] and in assay [2] were 1.8% and 17.6%, respectively.
The corresponding values for `CCN1CCC(NC(=O)CN2CCCC2Cn2nc(C)cc2C)CC1` (stereo not drawn) are -0.781% and 17.1%.
Consider `O=C1CC(c2ccc(F)c(F)c2)c2snc(C(=O)O)c2N1` (stereo not drawn), for which the Percent Effect is 3.57% in assay [1] and -5.34% in assay [2].
For `CCCc1noc(CCC(=O)N2CCCC2c2ccsc2)n1` (stereo not drawn), the values for the Percent Effect in assay [1] and in assay [2] were -1.06% and 8.4%, respectively.
The like results for `Cc1nnc(NC(=O)CN(C)CC2CCCN2c2cccnn2)s1` (stereo not drawn) were, in that order, 0.577% and -34.1%.
Consider `COc1ccccc1C1CNC(=O)c2nc(-c3cnn(C)c3)[nH]c2C1` (stereo not drawn), for which the Percent Effect is 1.33% in assay [1] and -58% in assay [2].
Take `CC(C)c1nc(C2CCCN2Cc2ccno2)no1` (stereo not drawn): the Percent Effect in assay [1] is 1.46%; in assay [2], 1.7%.
The corresponding values for `O=C(Cc1cccs1)N1CC[C@H]2[C@@H]1CCC(=O)N2c1cccnc1` are -1.62% and -9.24%.
On to `COc1ccc(CS(=O)(=O)CC(=O)NCc2ccccc2F)cc1F`, for which the Percent Effect was 5.03% in assay [1] and -1.34% in assay [2].
Turning to `CCOc1ccccc1C1CCCN1` (stereo not drawn), the Percent Effect in assay [1] was 2.67%; in assay [2], -3.4%.
In the case of `Cc1cncc(C(=O)N2CCCCC2c2nc(C)cs2)c1` (stereo not drawn), the Percent Effect in assay [1] was -9.59%; in assay [2], -42.4%.
Take `COc1cccc([C@@H]2CN(C(=O)c3ccc(C)cc3O)C[C@H]2C(=O)O)c1`: the Percent Effect in assay [1] was 1.74%; in assay [2] it was -5.94%.
Turning to `COc1ccc(C(=O)NS(=O)(=O)c2ccc(C#N)cc2C(F)(F)F)cc1`, the Percent Effect in assay [1] is -0.26%; in assay [2], 8.91%.
Turning to `O=C(c1coc(COc2cccc(F)c2)n1)N1CC[C@H](O)[C@@H](O)C1`, the Percent Effect in assay [1] amounted to 2.06%; in assay [2] it was 11.7%.
On to `CCN(c1ccc(C(=O)N2CCCC(C)C2)cc1)S(=O)(=O)CC` (stereo not drawn), for which the Percent Effect is -3.34% in assay [1] and -10.8% in assay [2].
For the molecule `Cc1cccc(-c2nc(CN(Cc3cccs3)CC3CCCO3)no2)c1` (stereo not drawn), the Percent Effect in assay [1] is -0.626%; in assay [2], -5.45%.
The like results for `COCc1nc(C(=O)NS(=O)(=O)c2ccc(C)cc2C)cs1` were, in that order, 0.811% and -0.5%.
For `c1ccc(OCC2CC3(CCN(c4ncccn4)CC3)CO2)nc1` (stereo not drawn), the Percent Effect is 4.62% in assay [1] and -0.916% in assay [2].
Take `Cn1cc(CNC2CCCN(Cc3noc(C4CC4)n3)C2)cn1` (stereo not drawn): the Percent Effect in assay [1] is -1.26%; in assay [2], 24.8%.
In the case of `COc1ccc(CN2CCn3c(CNS(C)(=O)=O)nnc3C2)cc1`, the Percent Effect in assay [1] is 1.39%; in assay [2], -6.04%.
As for `O=C(CCn1cccn1)N1CCN(CC(F)F)CC1`, the Percent Effect in assay [1] was determined as 2.16%; in assay [2], 15.4%.
The like results for `Cc1ccc(N2CCC3(CC2)CC(OCC(=O)N(C)C)CO3)nn1` (stereo not drawn) were, in that order, -2.52% and -23.3%.
The like results for `O=C(CSC1=NS(=O)(=O)c2cc(F)ccc2N1)c1ccc(Cl)cc1` were, in that order, 5.12% and -0.176%.
The corresponding values for `Cc1ccc(CC(=O)N2CCOC(c3nc(C)n[nH]3)C2)cn1` (stereo not drawn) are 1.92% and 0.301%.
As for `CC(C)OCCOCc1cccc(NC(=O)NCCn2ccnc2)c1`, the figures for the Percent Effect in assay [1] and in assay [2] were 2.56% and -31.1%, respectively.
The like results for `CC[C@@H](CO)NC(=O)c1coc(COc2ccc(OC)cc2)n1` were, in that order, 6.33% and -5.46%.
Regarding `Cc1cc(C)cc(-c2ccc(CC3(C(=O)O)CCOCC3)cc2)c1`, the values for the Percent Effect in assay [1] and in assay [2] were 4.9% and -4.63%, respectively.
Consider `CCC1=N[C@@]2(CC[C@@H]3CN(S(=O)(=O)CC)C[C@@H]32)C(=O)N1CC(C)C`, for which the Percent Effect is 2.06% in assay [1] and -9.69% in assay [2].
The like results for `COc1ccc(CC(=O)N2CCCN(c3ccc(C#N)cc3)CC2)cc1` were, in that order, 5.93% and -7.8%.
The corresponding values for `O=C(Cc1ccc(O)c(Cl)c1)N1CCCCC1CCn1cccn1` (stereo not drawn) are -0.725% and -11.4%.
The like results for `Cc1cc(CN2CCN(C(=O)NC(C)c3cccnc3)CC2)on1` (stereo not drawn) were, in that order, -1.43% and 24.6%.
In the case of `Cc1cc(C)c(CNC(=O)N2CCCC2C(N)=O)c(=O)[nH]1` (stereo not drawn), the Percent Effect in assay [1] is -6.91%; in assay [2] it was -4.4%.
The like results for `O=C(CCc1cscn1)NS(=O)(=O)c1ccc2ccccc2c1` were, in that order, -3.43% and 11.4%.
The corresponding values for `Cc1nnc(C(C)N2CCN(Cc3ccc4c(c3)OCO4)CC2)o1` (stereo not drawn) are -0.657% and 17.8%.
The like results for `CCS(=O)(=O)N1CCC(c2nc3ccc(-c4ccccc4)cn3n2)CC1` were, in that order, 0.251% and -35.2%.
